Measurements reported in PubChem BioAssay (NCATS).
Results filed as inconclusive are left out. Activity calls are given as the source filed them. The call rests on the fitted dose curve; in most records, active means well fitted cell-killing curve with a large enough effect; inconclusive means small, poorly fitted or top-dose-only effect; inactive means flat fitted curve, though single readings scatter.

How the values were obtained:
[1] = Cell Viability - LYMP2-017 (AID 972); settings: LYMP2-017 lymphoblastoid cell viability; series mostly up to 92.2 µM; further: nearly all actives have a fitted effect of over 55% in size; further: potency means the concentration at half of the fitted maximal effect
Method in brief: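 Human lymphoblastoid cells (2500/well) were seeded in complete medium, held 5 hr at 37 C, then exposed to compounds for 24 hr at 37 C. Intracellular ATP was read by CellTiter-Glo luminescence after 30 min at room temperature, with AC50 values from Hill-equation fits.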

[2] = Cell Viability - LYMP2-015 (AID 971); settings: LYMP2-015 lymphoblastoid cell viability; series mostly up to 92.2 µM; further: nearly all actives have a fitted effect of over 55% in size; further: potency means the concentration at half of the fitted maximal effect
Method in brief: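 Human lymphoblastoid cells (2500/well) in complete medium were preincubated 5 hr at 37 C, then compound-treated 24 hr at 37 C. Intracellular ATP was read by CellTiter-Glo luminescence after 30 min at room temperature; AC50 came from Hill-equation concentration-response fits.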

[3] = Cell Viability - LYMP2-019 (AID 973); settings: LYMP2-019 lymphoblastoid cell line viability; series mostly up to 92.2 µM; further: nearly all actives have a fitted effect of over 55% in size; further: potency means the concentration at half of the fitted maximal effect
Method in brief: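 Human lymphoblastoid cells were seeded at 2500 cells/well, preincubated 5 hr at 37 C, then exposed to compounds for 24 hr at 37 C in complete medium. Intracellular ATP was measured by CellTiter-Glo luminescence; AC50 from Hill fits.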

[4] = Cell Viability - LYMP2-021 (AID 974); settings: LYMP2-021 lymphoblastoid cells viability; series mostly up to 92.2 µM;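 further: compound exposure lasts 24 hours at 37 °C; nearly all actives have a fitted effect of over 55% in size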; further: potency means the concentration at half of the fitted maximal effect
Method in brief: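 Human lymphoblastoid cells (2500/well) were preincubated 5 hr at 37 C, then exposed to compounds for 24 hr at 37 C in complete medium. Intracellular ATP was read by CellTiter-Glo luminescence; AC50 came from Hill-equation fits of concentration-response data.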

[5] = Cell Viability - LYMP2-002 (AID 977); settings: LYMP2-002 lymphoblastoid cell viability, qHTS; series mostly up to 92.2 µM
Method in brief: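 Luminescent ATP readout (CellTiter-Glo, 30 min room temperature) after 24 h compound exposure at 37 C of a human lymphoblastoid line, 2500 cells/well. AC50 values derived by standard Hill fitting of qHTS concentration-response data.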

[6] = Cell Viability - LYMP2-007 (AID 979); settings: LYMP2-007 lymphoblastoid cell viability; series mostly up to 92.2 µM;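 further: cells exposed to compound for 24 h before reading; nearly all actives have a fitted effect of over 60% in size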; further: potency means the concentration at half of the fitted maximal effect
Method in brief: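 Human lymphoblastoid cells (2500/well) were plated in complete medium, incubated 5 hr at 37 C, then exposed to compounds for 24 hr at 37 C. Intracellular ATP was read by CellTiter-Glo luminescence after 30 min at room temperature; AC50 from Hill fits.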

[7] = Cell Viability - LYMP2-023 (AID 975); settings: LYMP2-023 lymphoblastoid cell viability; series mostly up to 92.2 µM; further: nearly all actives have a fitted effect of over 55% in size; further: potency means the concentration at half of the fitted maximal effect
Method in brief: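 Human lymphoblastoid cells (2500/well) were preincubated 5 hr at 37 C, then exposed to compounds for 24 hr at 37 C in complete medium. Cellular ATP was read by CellTiter-Glo luminescence, and AC50 came from Hill-equation fits.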

[8] = Cell Viability - LYMP2-006 (AID 978); settings: LYMP2-006 lymphoblastoid cell viability, qHTS; series mostly up to 92.2 µM; further: nearly all actives have a fitted effect of over 60% in size; further: potency means the concentration at half of the fitted maximal effect
Method in brief: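 Potency values are Hill-fit AC50s for decreases in intracellular ATP (CellTiter-Glo luminescence). LYMP2-006 lymphoblastoid cells, 2500 per well, were exposed to compound in complete culture medium for 24 hr at 37 C.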

[9] = Cell Viability - LYMP2-025 (AID 976); settings: LYMP2-025 lymphoblastoid cell viability; series mostly up to 92.2 µM
Method in brief: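 Human lymphoblastoid LYMP2-025 cells (2500/well) were pre-incubated 5 hr at 37 C, then treated with compounds for 24 hr at 37 C in complete medium. Viability was read as intracellular ATP by CellTiter-Glo luminescence; AC50 from Hill fits.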

[10] = Cell Viability - LYMP2-008 (AID 980); settings: LYMP2-008 lymphoblastoid cell viability, qHTS; series mostly up to 92.2 µM; further: nearly all actives have a fitted effect of over 60% in size; further: potency means the concentration at half of the fitted maximal effect
Method in brief: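 Human lymphoblastoid cells (2500/well) were plated, held 5 hr at 37 C, then exposed to compounds for 24 hr at 37 C in complete medium. Intracellular ATP was read by CellTiter-Glo luminescence; AC50 from Hill-fitted concentration-response.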

Measured: Potency

C[C@H]1O[C@@H](O[C@H]2[C@@H](O)C[C@H](O[C@H]3[C@@H](O)C[C@H](O[C@H]4CC[C@@]5(C)[C@H](CC[C@@H]6[C@@H]5C[C@@H](O)[C@]5(C)[C@@H](C7=CC(=O)OC7)CC[C@]65O)C4)O[C@@H]3C)O[C@@H]2C)C[C@H](O)[C@@H]1O
active: [1] 0.251 µM

CC/C=C\C/C=C\C/C=C\CCCCCCCC(=O)O
inactive: [5]
active: [2] 50.1 µM | [1] 50.1 µM | [3] 50.1 µM | [4] 50.1 µM | [6] 39.8 µM

O=c1n(CC2CO2)c(=O)n(CC2CO2)c(=O)n1CC1CO1 (stereo not drawn)
active: [2] 39.8 µM | [1] 39.8 µM | [3] 39.8 µM | [4] 31.6 µM | [7] 39.8 µM | [8] 39.8 µM | [6] 39.8 µM

[O-][N+](=Nc1ccccc1)c1ccccc1
inactive: all assays above

C/C=C/C=C/C(=O)O
inactive: all assays above

Oc1ccc(/C=C/c2cc(O)cc(O)c2)cc1
inactive: all assays above

C[C@H](CCC(=O)O)[C@H]1CC[C@H]2[C@@H]3CC[C@@H]4C[C@H](O)CC[C@]4(C)[C@H]3C[C@H](O)[C@]12C
inactive: all assays above

OCc1ccccc1
inactive: all assays above

CC1=CC(=O)NS(=O)(=O)O1
inactive: all assays above

Oc1cccc(O)c1O
not listed: [4] | [6]
inactive: all other assays above

Nc1ncnc2c1ncn2[C@H]1CC[C@@H](CO)O1
inactive: all assays above

NC(N)=O
inactive: all assays above

Nc1nccs1
inactive: all assays above

CCOC(C)OCC
inactive: all assays above

ClC(Cl)Cl
inactive: all assays above

Cc1ncc[nH]1
inactive: all assays above

O.O.O.O.O.O.O.O=S(=O)([O-])[O-].[Co+2]
inactive: [1] | [7] | [9] | [8] | [10]

CC(C)(C)CC(C)(C)c1ccc(OCCO)cc1
not listed: [3] | [9]
inactive: all other assays above

O=P(O)(O)O
inactive: all assays above

C[C@H](CCC(=O)O)[C@H]1CC[C@H]2[C@@H]3[C@H](O)C[C@@H]4C[C@H](O)CC[C@]4(C)[C@H]3C[C@H](O)[C@]12C
inactive: all assays above

CCCCC
inactive: all assays above

CCCCO
inactive: all assays above

OCC(O)CO
inactive: all assays above

CC(C)O
inactive: all assays above

CO
inactive: all assays above

c1ccc2ccccc2c1
inactive: all assays above

CC[C@H]1OC(=O)[C@H](C)[C@@H](O[C@H]2C[C@@](C)(OC)[C@@H](O)[C@H](C)O2)[C@H](C)[C@@H](O[C@@H]2O[C@H](C)C[C@H](N(C)C)[C@H]2O)[C@](C)(O)C[C@@H](C)CN(C)[C@H](C)[C@@H](O)[C@]1(C)O
inactive: all assays above

OB(O)O
inactive: all assays above

OCl
inactive: all assays above

Cc1ccc(S(=O)(=O)O)cc1C
inactive: all assays above

CC1=CCC2CC1C2(C)C (stereo not drawn)
inactive: all assays above

NCCN
inactive: all assays above

COC(=O)c1ccccc1O
inactive: all assays above

C=C1C(CCl)(CCl)C2(Cl)C(Cl)C(Cl)C1(Cl)C2(Cl)Cl (stereo not drawn)
active: [2] 39.8 µM | [1] 50.1 µM | [3] 39.8 µM | [4] 50.1 µM | [7] 50.1 µM | [8] 50.1 µM | [6] 39.8 µM | [10] 31.6 µM

OC[C@H]1O[C@@H]2O[C@H]3[C@H](O)[C@@H](O)[C@@H](O[C@H]4[C@H](O)[C@@H](O)[C@@H](O[C@H]5[C@H](O)[C@@H](O)[C@@H](O[C@H]6[C@H](O)[C@@H](O)[C@@H](O[C@H]7[C@H](O)[C@@H](O)[C@@H](O[C@H]1[C@H](O)[C@H]2O)O[C@@H]7CO)O[C@@H]6CO)O[C@@H]5CO)O[C@@H]4CO)O[C@@H]3CO
inactive: all assays above

Nc1ccc(N=Nc2ccccc2)c(N)n1
inactive: all assays above

CO/N=C(/C(=O)N[C@@H]1C(=O)N2C(C(=O)O)=C(COC(N)=O)CS[C@H]12)c1ccco1
inactive: all assays above
